High-throughput results (PubChem BioAssay)
WRN helicase inh: qHTS for Inhibitors of WRN Helicase. actives 0.46% (n = 360,000). Potency, µM (highest dose often 114 µM), hits mostly inhibitors. AID 651768, 2012. WRN helicase unwinding, fluorescent forked duplex, kinetic; further: nearly all actives have a fitted effect of over 55% in size
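Kinetic red-fluorescence monitoring (525/598 nm) tracks WRN helicase activity after 100 nM fluorophore-quencher forked duplex and 2 mM ATP are added to 20 nM enzyme pretreated 15 min at room temperature with compound.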
Pol beta inh: qHTS Assay for Inhibitors of DNA Polymerase Beta | actives 1.3% (n = 340,000) | Potency, µM (top dose mostly 114 µM), actives largely listed as inhibitors | AID 485314, 2010 | Pol beta primer extension/strand displacement, fluorescence kinetic
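Preincubation: enzyme (10 nM) with compound, 15 min, RT. Reaction: substrate added to 50 nM final. Reads: 0 and 10 min. Analysis: normalized, Hill fit.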
POLI inh: qHTS for Inhibitors of Polymerase Iota; Potency, µM (series often up to 115 µM), most hits filed as inhibitors; DNA polymerase iota (Homo sapiens), Q9UNA4; AID 588590, 2011; actives 1% (n = 390,000); Pol iota fluorescent replication assay, 10 min
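Fluorescent replication assay read twice, at 0 min and 10 min after adding 50 nM (final) substrate. Enzyme (10 nM) and compounds were first incubated 15 min at room temperature; enzyme-free buffer wells were negative controls.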
POLH inh: qHTS for Inhibitors of Polymerase Eta; Potency, µM (doses to about 114 µM), actives largely listed as inhibitors; actives 1.2% (n = 390,000); recombinant Pol eta, fluorescent DNA replication assay
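Fluorescent replication assay: 50 nM final substrate added after a 15 min room-temperature compound preincubation with 10 nM enzyme. Signal taken at 0 min and again at 10 min.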
FEN1 inh: qHTS Assay for the Inhibitors of Human Flap endonuclease 1 (FEN1) | Recombinant FEN1 flap cleavage, fluorescence, 15 min | Potency, µM (highest dose often 114 µM), hits mostly inhibitors | actives 0.35% (n = 390,000); further: nearly all actives have a fitted effect of over 65% in size
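Potency values derive from four-parameter Hill fits of normalized qHTS data. The reaction used 10 nM FEN1 preincubated 15 min at room temperature with compound, then 50 nM DNA substrate, read at 0 and 15 min.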
POLK inh: qHTS for Inhibitors of Polymerase Kappa; Potency, µM (top dose mostly 107 µM), usual class: inhibitors; AID 588579, 2011; DNA polymerase kappa (Homo sapiens), Q9UBT6; purified Pol kappa, fluorescent DNA synthesis assay, 10 min; actives 0.53% (n = 400,000)
Target sequence (Q9UBT6 whole entry, looked up): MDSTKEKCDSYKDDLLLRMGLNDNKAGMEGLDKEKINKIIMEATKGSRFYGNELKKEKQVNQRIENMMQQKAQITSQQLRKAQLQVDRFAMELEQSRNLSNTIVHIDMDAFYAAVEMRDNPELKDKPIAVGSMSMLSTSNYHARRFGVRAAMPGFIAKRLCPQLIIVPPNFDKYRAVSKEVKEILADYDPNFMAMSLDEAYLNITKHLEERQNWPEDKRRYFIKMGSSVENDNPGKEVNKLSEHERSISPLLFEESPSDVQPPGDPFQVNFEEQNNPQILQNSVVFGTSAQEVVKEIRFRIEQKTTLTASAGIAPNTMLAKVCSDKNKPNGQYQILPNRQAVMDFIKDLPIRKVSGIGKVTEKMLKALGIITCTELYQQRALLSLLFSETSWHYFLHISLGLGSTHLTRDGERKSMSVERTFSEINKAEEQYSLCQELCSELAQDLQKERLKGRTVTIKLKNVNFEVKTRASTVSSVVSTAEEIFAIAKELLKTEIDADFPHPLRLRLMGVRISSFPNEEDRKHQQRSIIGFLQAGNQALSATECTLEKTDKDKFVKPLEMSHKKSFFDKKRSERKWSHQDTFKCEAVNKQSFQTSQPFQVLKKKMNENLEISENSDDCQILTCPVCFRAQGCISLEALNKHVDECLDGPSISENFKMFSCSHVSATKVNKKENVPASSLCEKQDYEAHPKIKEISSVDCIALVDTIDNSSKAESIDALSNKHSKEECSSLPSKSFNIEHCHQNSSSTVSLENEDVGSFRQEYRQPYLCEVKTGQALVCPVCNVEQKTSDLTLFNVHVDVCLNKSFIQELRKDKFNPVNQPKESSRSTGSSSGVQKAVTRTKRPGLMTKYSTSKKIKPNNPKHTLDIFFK
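Kinetic fluorescence readout at 0 and 10 min followed reaction start with substrate at 50 nM final. Beforehand, enzyme (10 nM Pol kappa) stood 15 min with compound at room temperature; buffer-only wells were negative controls.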
Large screens that a line does not name were inactive; ! = not confirmed by another sample. Hits are enriched below; roughly 2.4% of the tested compounds scored in any of these assays. The call rests on the fitted dose curve; in most records, active means well fitted curve in the direction sought with a large enough effect; inconclusive means small, poorly fitted or top-dose-only effect, or another doubt; inactive means no such curve, though single readings can be large; an effect the other way counts as inactive or inconclusive.

Cc1ccc(CNC(=O)c2cc(-c3ccc(C)cc3)nc3n[nH]c(-c4cccc([N+](=O)[O-])c4)c23)cc1	none (no result: WRN helicase inh)
CC(C)(C)n1ncc2c(=O)n(Cc3ccc(F)cc3Cl)cnc21	none (no result: WRN helicase inh, Pol beta inh, POLH inh)
NNc1nc2c(-c3ccc(Cl)cc3)nnn2c2ccccc12	Pol beta inh inconclusive
Cc1cccc(CCNC(=O)c2cc3c(s2)-c2c(C)cccc2OC3)c1	Pol beta inh inconclusive (no result: WRN helicase inh)
CCCSc1nc2sc3c(c2c(=O)[nH]1)CCN(Cc1ccccc1)C3	Pol beta inh 40µM, POLH inh inconclusive
Cc1[nH]n(-c2ccccc2)c(=O)c1C(c1ccc(C(=O)O)cc1)c1c(C)[nH]n(-c2ccccc2)c1=O	WRN helicase inh inconclusive, POLI inh 1.41µM
CCOC(=O)c1c(NC(C)=O)sc2c(OCC(O)CN(CC)CC)c(Br)ccc12 (stereo not given)	Pol beta inh inconclusive, POLI inh inconclusive, FEN1 inh 22µM
Cc1ccc(NC(=O)Cn2cc(S(=O)(=O)Cc3ccccc3)c3ccccc32)cc1C	POLH inh inconclusive (no result: WRN helicase inh)
Cc1ccc(-c2noc(-c3ccc(NCc4ccco4)c([N+](=O)[O-])c3)n2)cc1	none (no result: WRN helicase inh)
COC(=O)c1cc(C(=O)c2cc(F)ccc2O)cn2c(=O)c3c(C)c(C)sc3nc12	Pol beta inh 32µM, POLI inh inconclusive
Cc1ccc(-c2cc(C(=O)Nc3ccccc3C(N)=O)c3ccccc3n2)o1	WRN helicase inh inconclusive, POLI inh inconclusive, POLH inh 50.1µM (no result: Pol beta inh)
Cc1cc(C(F)(F)F)c2c(n1)sc1c(O)cc(=O)[nH]c12	POLI inh 3.2µM, POLK inh 71µM
Cc1ccc(NC(=O)C(=O)NCC(c2cccnc2)N2CCN(Cc3ccccc3)CC2)cc1C (stereo not given)	none (no result: WRN helicase inh)
N=c1c(C(=O)NCc2ccc(F)cc2)cc2c(=O)n3ccccc3nc2n1Cc1ccco1	Pol beta inh inconclusive, POLI inh 18µM, POLH inh 40µM, POLK inh inconclusive
COc1cccc(C2c3[nH]c4ccccc4c3C[C@H]3C(=O)N(C)CC(=O)N23)c1 (stereo not given in full)	none
Oc1c(CN2CCc3ccccc3C2)cc(Cl)c2cccnc12	FEN1 inh 40µM
Cn1c(=O)c(-c2ccccc2)nc2cnc(N3CCOCC3)nc21	none (no result: WRN helicase inh, Pol beta inh, POLI inh, POLH inh, FEN1 inh)
Fc1ccc(/C=C2\CCCC3=C2Nc2ncnn2C3c2ccc(F)cc2)cc1 (stereo not given)	WRN helicase inh 50.1µM
O=C(COc1ccc(S(=O)(=O)N2CCOCC2)cc1)N1CCOCC1	none (no result: Pol beta inh)
Cc1cc(C)nc(SCC(=O)c2ccc(C)c(C)c2)n1	none
COc1cc(NC(=O)C(Cc2ccccc2)NS(=O)(=O)c2cccs2)cc(OC)c1 (stereo not given)	none (no result: WRN helicase inh)
CC(C)=C1C(=O)NN(c2ccc(F)c(Cl)c2)C1=O	WRN helicase inh inconclusive, Pol beta inh inconclusive, POLI inh inconclusive, POLK inh 25µM
O=C(NCc1ccccc1Cl)c1cnc2sc(N3CCCCC3)nn2c1=O	none (no result: WRN helicase inh)
COc1ccccc1NC(=O)C(Cc1ccccc1)NS(=O)(=O)c1ccc2c(c1)CCN2C(C)=O (stereo not given)	none (no result: WRN helicase inh)
C=C1NN(Cc2ccccc2)C(=O)N1c1ccc(OC)cc1	none (no result: WRN helicase inh, Pol beta inh, POLH inh)
Cc1nc2ccc(NC(=O)c3cc([N+](=O)[O-])cc([N+](=O)[O-])c3Cl)cc2s1	WRN helicase inh 10µM, POLI inh inconclusive, POLH inh inconclusive
O=S(=O)(Nc1c(Br)cc(Br)c2cccnc12)C1CCCCC1	none (no result: WRN helicase inh, Pol beta inh, POLH inh)
c1ccc(-c2nnc(-c3ccco3)o2)cc1	none
O=C(NC1CCCC1)c1ccc2c(c1)N(Cc1ccc(C(F)(F)F)cc1)C(=O)c1ccccc1S2	none (no result: WRN helicase inh)
Cc1ccc(C(=O)Nc2ccc(S(=O)(=O)Nc3onc(C)c3C)cc2)cc1	none (no result: WRN helicase inh, POLH inh)
COc1cccc(NS(=O)(=O)c2ccc3[nH]cc(C(=O)NCCc4ccccc4)c(=O)c3c2)c1	Pol beta inh inconclusive, POLI inh 79µM (no result: WRN helicase inh)
